# Screening data from PubChem BioAssay.
# Giardia killer – Small Molecules that selectively kill Giardia lamblia: qHTS. Giardia lamblia trophozoite viability. activity change, % at 7.66 µM, hits read low. 0.15% of 340,000 active; in the data active = activity change below about -80%; inconclusive = between about -30% and that limit;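 note: parasites exposed to compound for two days anaerobically before the ATP read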
#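 Trophozoites 100 cells/well + cpd; 48 hrs, 37 deg C, anaerobic. ATPLite 1-Step added, 15-30 min RT, luminescence read (ATP-based viability).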
# ATXN2 expr inh – Primary qHTS for Inhibitors of ATXN expression | HEK-293 ATXN2-luciferase reporter, luminescence, 24 h | Potency, µM (top dose mostly 57 µM), hits mostly inhibitors | 0.72% of 360,000 active; note: nearly all actives have a fitted effect of over 55% in size
#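 qHTS (up to 57 uM final) was run with 24 h compound exposure of reporter cells at 37 °C. Each well was multiplexed: SteadyGlo luminescence measured ATXN2-luciferase expression after a fluorogenic Gly-Phe-AFC viability readout (25 uM final).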
# S2 tox – Viability Counterscreen for Primary qHTS for Inhibitors of ATXN expression; S2 cells (HEK-293 line with an ATXN2-luciferase reporter) viability, CellTiter-Fluor protease fluorescence, 24 h; Potency, µM (highest dose often 56.7 µM), hits mostly cytotoxic; AID 651635, 2014; 0.49% of 400,000 active; note: nearly all actives have a fitted effect of over 40% in size
# TGFb SMAD3 inh – qHTS for Inhibitors of TGF-b | HepG2 CAGA-GFP TGF-b/SMAD3 reporter, GFP fluorescence, 18 h; TGF-beta stimulated, 500 pg/mL final | Potency, µM (doses to about 46.1 µM), hits mostly inhibitors | 1.2% of 410,000 active | AID 588855, 2011; note: nearly all actives have a fitted effect of over 65% in size
#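 HEPG2 CAGA-GFP cells (1000/well, DMEM with 1% FBS) were pre-incubated 2 h at 37 degrees C, given compound by pin tool, then stimulated with TGF-beta at 500 pg/mL final for 18 h before per-cell GFP fluorescence imaging.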
# uPA generation – qHTS for Inhibitors of Cell Surface uPA Generation; cell surface uPA generation assay, qHTS; Potency, µM (top dose mostly 38.3 µM), actives largely listed as inhibitors; 0.31% of 330,000 active; AID 540303, 2011; active = well fitted inhibition curve with a large enough effect; inconclusive = small, poorly fitted or top-dose-only effect; inactive = no such curve, though single readings can be large or run the other way; tested in mouse RAW 264.7 cells; note: nearly all actives have a fitted effect of over 55% in size
# HepG2 tox-1 – qHTS for Inhibitors of TGF-b: Cytotox Counterscreen; HepG2 CAGA-GFP viability, ATP luminescence, 18 h; Potency, µM (doses to about 46.1 µM), usual class: cytotoxic; 0.76% of 410,000 active; AID 588856, 2011
#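 HepG2 CAGA-GFP cells (1000/well, DMEM with 1% FBS) received compound, then TGF-beta at 500 pg/mL final, and were incubated 18 hours at 37 degrees C. Viability was read by CellTiter-Glo luminescence. Media-only wells were set as complete cell-killing and DMSO as no toxicity.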
# TGFb confirm – qHTS for Inhibitors of TGF-b: Confirmation of Cherry Picks; HepG2 CAGA-GFP TGF-b reporter, GFP fluorescence, 18 h; cells stimulated with TGF-beta, 500 pg/mL; Potency, µM (top dose mostly 46.1 µM), usual class: inhibitors; shares compounds with TGFb SMAD3 inh; 63% of 1,600 active; note: nearly all actives have a fitted effect of over 65% in size
# HepG2 tox-2 – qHTS for Inhibitors of TGF-b: Cytotox Counterscreen for Cherry Picks; shares compounds with TGFb SMAD3 inh; HepG2 CAGA-GFP viability, ATP luminescence, 18 h; cells stimulated with TGF-beta, 500 pg/mL; 27% of 1,600 active; Potency, µM (doses to about 46.1 µM), most hits filed as inhibitors; note: nearly all actives have a fitted effect of over 70% in size
# CCL64 TGFb inh – qHTS for Inhibitors of TGF-b: CCL64 Cells Orthogonal Assay for Cherry Picks. CCL64 CAGA-GFP reporter, TGF-b stimulated, GFP fluorescence, 18 h. shares compounds with TGFb SMAD3 inh. Potency, µM (highest dose often 46.1 µM), actives largely listed as inhibitors. 41% of 1,600 active; note: nearly all actives have a fitted effect of over 65% in size
# TGFb COP inh – qHTS for Inhibitors of TGF-b: Hit Validation in HepG2 Cells using COP promoter; shares compounds with TGFb SMAD3 inh; HepG2 COP-GFP TGF-b reporter, GFP fluorescence, 18 h; cells stimulated by added recombinant TGF-beta; Potency, µM (series often up to 46.1 µM), actives largely listed as inhibitors; 3% of 1,600 active; note: nearly all actives have a fitted effect of over 70% in size
# A number is an active result; . = inactive; ? = inconclusive; / = no result given; ! = a repeat was not active; [ ] = another dose, or the depositor's remark. Hits are enriched below; roughly 2.6% of the tested compounds scored in any of these assays. Unless noted, calls come from the whole dose curve; as a rule, active = well fitted curve in the direction sought with a large enough effect; inconclusive = small, poorly fitted or top-dose-only effect, or another doubt; inactive = no such curve, though single readings can be large; an effect the other way counts as inactive or inconclusive.
SMILES,Giardia killer,ATXN2 expr inh,S2 tox,TGFb SMAD3 inh,uPA generation,HepG2 tox-1,TGFb confirm,HepG2 tox-2,CCL64 TGFb inh,TGFb COP inh
CCOc1ccccc1C1C2=C(COC2=O)Nc2cc3c(cc21)OCO3 (stereo not drawn),.,.,?,7.1µM,.,.,3.3µM,.,1.8µM,.
O=C(Cc1csc(NC(=O)Nc2ccc(Cl)cc2)n1)NC1CCCC1,.,.,.,11.2µM,.,.,16.4µM,.,?,.
CC(C)(C)c1ccc(C(=O)CC(=O)c2cc(Cl)ccc2O)cc1,.,.,.,5.6µM,.,.,?,?,9.2µM,.
Cc1cnc(C(=O)OCC(=O)Nc2cc(Cl)ccc2C#N)cn1,.,.,.,.,.,.,/,/,/,/
Cc1ccc(COc2ccccc2-c2cc(C(=O)N/N=C/c3cccnc3)[nH]n2)cc1,.,?,?,11.2µM,.,.,?,?,23.1µM,.
CCSc1ncc(Cl)c(C(=O)Nc2sc3c(c2C(=O)NCCOC)CCCC3)n1,/,/,/,.,/,.,/,/,/,/
COc1ccc(-c2nc3cc(C)ccc3cc2CN(C(=O)c2cc(C)nn2C)C2CC2)cc1OC,/,/,.,/,/,/,/,/,/,/
O=C1CCN(Cc2cccc(C(F)(F)F)c2)CCN1Cc1ccccn1,/,/,.,/,/,/,/,/,/,/
CNC(=S)N=Nc1c(O)[nH]c2ccccc12,.,.,.,.,.,.,/,/,/,/
COc1cc(C=CC(=O)c2ccccc2)cc(OC)c1OC,/,?,.,10µM,/,.,18µM,?,16µM,.
CCn1c2ccccc2c2cc(/C=N/NC(=O)c3ccccc3C)ccc21,.,?,.,4µM,.,.,8.2µM,4.1µM,?,.
COc1ccc(/C=N/n2cnc3c([nH]c4ccc(F)cc43)c2=O)cc1CN1CCCC1,.,/,.,7.1µM,.,7.1µM,16µM,23µM,23µM,?
CNc1nc(NCc2ccccc2)c2ccccc2n1,.,?,.,?,.,.,/,/,/,/
O=C(C[N+]12CCCc3cccc(c31)CCC2)c1ccc2ccccc2c1,/,/,/,.,/,.,/,/,/,/
N#C/C(=C\c1ccc(Sc2nc3ccccc3[nH]2)o1)c1ccccc1,.,?,.,10µM,.,.,9.2µM,?,?,.
Cc1cc(N2CCN(C)CC2)ccc1NC(=O)c1c2c(nc3ccccc13)CCN(Cc1ccccc1)C2,.,.[11.3 µM],?,10µM,.,10µM,3.3µM,2.6µM,8.2µM,12µM
C/C=C(/CC[C@@H](C)[C@H]1CC[C@H]2C3=CC[C@H]4[C@H](C)[C@@H](O)CC[C@]4(C)[C@H]3CC[C@]12C)C(C)C,/,/,.,/,/,/,/,/,/,/
